Myeloid diff MLP – myeloid differentiation induction | ER-HoxA9 myeloid progenitors, lysozyme-GFP differentiation, flow cytometry | calls only at 10 µM | actives 1% (n = 360,000) | AID 624256;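 active = normalized GFP-positive differentiation at or above the plate's own cutoff, the solvent-only control mean plus 3 SD; inconclusive = no clear call, values can overlap the other calls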;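 note: cells exposed to compound for four days before flow analysis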
Granule exo inh – lytic granule exocytosis inhibition; TALL-104 LAMP-1 surface exposure, flow cytometry; cells stimulated with thapsigargin and PMA; inhibition, % at 10 µM; actives 0.66% (n = 360,000); AID 651702;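 active = inhibition above about 55%, limit read from the data; inconclusive = no clear call, values can overlap the other calls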
ABCB6 inh MLPCN – inhibitors of human ABC transporter ABCB6. Q9NP58. K562-ABCB6 porphyrin accumulation, flow cytometry, 1 h; hits give low values. fluorescence ratio to DMSO, % at 10 µM. actives 0.19% (n = 360,000). AID 602162;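 active = fluorescence ratio to DMSO below 75%, the collection mean minus 3 SD; inconclusive = too few cells collected in the well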;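 note: signal is porphyrin accumulated inside mitochondria; lower ratio means ABCB6 inhibition with less porphyrin fluorescence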
Numbers stand for hits; i = inactive; ? = inconclusive; nt = no result given; + = active, no number. Sampled rows, rich in hits. Any-hit rate of the full collection: about 1.8%.

SMILES	Myeloid diff MLP	Granule exo inh	ABCB6 inh MLPCN
O=C(CCC(=O)Nc1ccccc1)NNC(=O)CCc1ccccc1	i	i	i
Cc1cccc(NC(=O)CSc2nc3ccccc3c3nc(CCc4c(C)n[nH]c4C)nn23)c1	i	i	i
COc1ccc(CCn2c(=N)c(C(=O)NC3CCCC3)cc3c(=O)n4cccc(C)c4nc32)cc1	?	i	i
CC1CCCN(CC(=O)Nc2ccc(S(=O)(=O)N3CCCC3)cc2)C1 (centres undefined)	+	i	i
Cc1cc(C)cc(CN2C(=O)NC3(CCCCCC3)C2=O)c1	i	i	i
CC(=O)c1sc2nc(-c3cccs3)ccc2c1N	i	i	i
CC(C)(C)c1nn2cnnc2n(/N=C/c2ccccc2)c1=O	i	i	i
COc1cccc(-n2c(=O)n(Cc3ccccc3)c(=O)c3[nH]cnc32)c1C	i	i	i
C#CCSc1nnc(-c2c[nH]c3ccccc23)n1C	+	i	i
COC(=O)[C@]12CCCCC=C1N(Cc1ccc(Cl)cc1Cl)C(=O)[C@H](CC(=O)N1CCN(C(=O)C3CC3)CC1)C2	i	i	i
CC1(C)CC(=O)C2=C(C1)N(CC1CCCO1)C(=O)C2(O)C(F)(F)F (centres undefined)	i	80	i
Cc1cc(C)nc(NC(=O)/C=C/c2cccs2)c1	i	i	i
COc1ccccc1OCC(=O)NNc1c2ccccc2nc2ccccc12	nt	58.6	i
Cc1ccc(Cl)cc1N1CCN(C(=O)c2cn(C)c(=O)c3c2c2ccccc2n3C)CC1	+	i	i
Cc1ccccc1NC(=O)COC(=O)c1ccc(S(=O)(=O)N2CCCC2)cc1	+	i	i
Cc1cc(Oc2ccc(N)cn2)cc(C)c1Cl	i	i	i
O=C(COC(=O)Cc1ccc(S(=O)(=O)N2CCOCC2)s1)Nc1ccc(OC(F)F)cc1	i	i	i
COc1cccc(C(=O)NCc2nnc(SCC(=O)Nc3nccs3)n2-c2cccc(C)c2)c1	i	i	i
Cc1cc(C(=O)N/N=C/c2ccc([N+](=O)[O-])cc2)c2ccccc2n1	+	i	i
Cc1cc(C)n2nc(-c3sccc3-n3cccc3)cc2n1	i	i	i
CS(=O)(=O)c1ncc(Cl)c(C(=O)Nc2ccc(OC(F)F)cc2)n1	?	i	i
C[C@H]1O[C@H](O[C@H]2[C@H](O[C@@H]3CC[C@@]4(C)C(CC[C@]5(C)C4CC=C4[C@@H]6CC(C)(C)CC[C@]6(C(=O)O[C@@H]6O[C@H](CO)[C@@H](O)[C@H](O)[C@H]6O)CC[C@]45C)C3(C)C)O[C@H](C(=O)O)[C@@H](O)[C@@H]2O)[C@@H](O)[C@@H](O)[C@@H]1O (some centres undefined)	i	i	i
COc1ccccc1NC(=O)NC1CCS(=O)(=O)C1 (centres undefined)	i	i	i
CN1CCc2c(sc3c2C(=O)NC(c2ccco2)N3)C1 (centres undefined)	i	i	i
COC1=C/C(=C/c2c(N)n3nc(CC(=O)N4CCCC4)sc3nc2=O)C=CC1=O	i	i	i
SMILES	Myeloid diff MLP	Granule exo inh	ABCB6 inh MLPCN
Cc1ccc(Cl)cc1NC(=S)NCc1cccn1C	i	i	73
O=C(O)c1ccccc1NC(=O)c1ccccc1Nc1ccccc1	+	i	i
O=[N+]([O-])c1ccc(S(=O)(=O)CC(CN2CCCCC2)N2CCCCC2)cc1 (centres undefined)	i	64.1	i
CCCCCN(C(=O)NC(=O)NCCCC)S(C)(=O)=O	i	i	i
COC(=O)c1ccc(C2c3[nH]c4ccccc4c3C[C@H]3C(=O)N(C)CC(=O)N23)cc1 (some centres undefined)	i	i	i
CN(C)C(CNc1ccc(C(F)(F)F)cc1[N+](=O)[O-])c1ccccc1 (centres undefined)	i	74	i
CCC(c1nnnn1-c1ccc2c(c1)OCCO2)N1CCN(CC)CC1 (centres undefined)	i	i	i
Cc1cccc(C(=O)N2CC(=O)Nc3ccc(F)cc3C2c2ccc(F)cc2)c1 (centres undefined)	i	i	i
Cc1ccc(C)c(NC(=S)NCCc2ccc(F)cc2)c1	i	i	i
COCCCNc1c2c3c(cccc3[nH]c1=O)C(=O)c1ccccc1-2	+	i	i

Source: PubChem BioAssay
